The list is not random: actives were taken first. Their share in the collection is about 3.5%.
Pf apPOL block: Pf-apPOL DNA polymerase inhibition | 0.25% of 210,000 active | Recombinant Pf-apPOL, molecular beacon fluorescence, 1.5 h | inhibition, % at 10 µM
mHTT CaM bind: disrupts binding of mutant huntingtin to calmodulin; P42858; inhibition, % at 15 µM; AlphaScreen His-mHTT/GST-CaM binding, luminescence; 3.6% of 190,000 active
Hits are given with their value; . = inactive; / = no result shown; ! = repeats disagree. No stated cut-off is given here; in the data, active means inhibition above about 50%; inactive means the rest.

SMILES	Pf apPOL block	mHTT CaM bind
Cc1noc(C)c1S(=O)(=O)N1CCC(C(C)C(=O)NCc2ccccc2)CC1 (stereo unspecified)	.	.
Cn1c(=O)c2c(nc3n(C4CC4)c(-c4ccccc4)cn23)n(C)c1=O	.	.
Cc1ccc(C(=O)N2CCN(c3nc(CN4CCOCC4)cs3)CC2)cc1C	.	.
O=[N+]([O-])c1ccccc1/C=C/CN1CCN(c2ccc(F)cc2)CC1	.	.
O=C(O)c1ccccc1SC1CC(=O)N(c2ccccc2F)C1=O (stereo unspecified)	.	.
COc1cccc(C(=O)N2CCN=C2SCc2cccc(F)c2)c1OC	59.1	.
O=C(Cc1ccc([N+](=O)[O-])cc1)Nc1ccc2c(c1)OCO2	.	.
O=C1CC(c2ccccc2)CC2=C1C(c1ccc(F)c(Br)c1)Nc1ccccc1N2 (stereo unspecified)	.	59
O=C(Nc1cc(-c2ccccn2)no1)c1cccc(Cl)c1	.	.
COc1ccccc1CN1CCc2nc(Nc3ccc4c(c3)OCCO4)ncc2C1	.	.
CCC(=O)Nc1cccc(-c2noc(C3CCCN(C(=O)COc4cccc(C)c4)C3)n2)c1 (stereo unspecified)	.	79
Cc1nn(C2CCS(=O)(=O)C2)c(C)c1N1CCN(C(=O)c2cc3ccccc3[nH]2)CC1 (stereo unspecified)	.	54.0
COc1cc(C2Nc3ccc([N+](=O)[O-])cc3C3C=CCC32)cc(OC)c1OC (stereo unspecified)	.	71
COc1cc(Br)c(CN(C)CCc2ccccn2)cc1OC	.	.
COc1ccccc1C(=O)Nc1ccccn1	.	.
Cc1ccc(C2=NNC3(S2)C(=O)Nc2ccc(C)cc23)cc1 (stereo unspecified)	.	100.0
Cc1cc(C)cc(NC(=O)C2CC(=O)N(CCc3c[nH]c4ccc(Cl)cc34)C2)c1 (stereo unspecified)	.	100
CC(C)NC(=O)N1CCCC(c2cccc(C(=O)NCc3ccc(N(C)C)cc3)c2)C1 (stereo unspecified)	.	.
O=C(Cc1nc(-c2ccccc2)n[nH]1)Nc1ccc(F)c(F)c1	.	.
CC1(C)C2CCC1(C)C(OCC(O)CN1CCN(Cc3ccc(Cl)cc3)CC1)C2 (stereo unspecified)	.	100.2
CCSc1ccccc1C(=O)Nc1cccc2ccc(OC)nc12	.	.
CC1CC(N(C(=O)c2ccccc2Cl)c2ccccc2)c2ccccc2N1 (stereo unspecified)	.	98.0
CSc1ccc(N2CC(c3nnc(NC(=O)Cc4cccs4)o3)CC2=O)cc1 (stereo unspecified)	.	.
O=C(Cc1ccc(Br)cc1)NCc1ccco1	.	.
Cc1cc(F)ccc1NC(=O)c1ccc(Cn2cncn2)cc1	.	.
SMILES	Pf apPOL block	mHTT CaM bind
COCCCNC1=NCCCNC12CCCCC2	.	.
O=C(Nc1ccc(Oc2ccccc2)cc1)C1CC(=O)N(c2ccccc2Cl)C1 (stereo unspecified)	.	72.2
Clc1ccc(-c2csc(Nc3ccc4c(c3)OCO4)n2)cc1	.	.
Cn1c2ccc(Br)cc2c2nnc(SCCN3CCOCC3)nc21	.	80
CCOc1ccc(CN2CCc3nc(N4CCN(CC)CC4)ncc3C2)cc1OCC	.	.
N#CC1=C(N)Oc2cc(O)ccc2C1c1ccc(-c2ccccc2)cc1 (stereo unspecified)	.	.
COc1ccc(OC)c(N2CCN(Cc3ccc(F)cc3)C(C)C2=O)c1 (stereo unspecified)	.	73.8
Cc1cc(O)c(C(=O)C=CC=Cc2ccc(N(C)C)cc2)c(=O)o1	.	.
O=C(Cn1ccc2ccc(N3CCCCCC3)nc21)NC1CCCCC1	.	50
O=C1c2[nH]nc(-c3ccc(F)cc3)c2C(c2ccccc2[N+](=O)[O-])N1c1ccccc1 (stereo unspecified)	.	83.0
CCN1CCN(CC(=O)N2N=C(c3ccccc3Cl)CC2c2cccn2C)CC1 (stereo unspecified)	.	82
O=C(NC1CCCCC1)C1CC(=O)N(CCc2c[nH]c3ccc(Cl)cc23)C1 (stereo unspecified)	.	.
Cn1nc(C(=O)N2CCCC2c2ccccc2Cl)cc1C(F)(F)F (stereo unspecified)	.	.
COc1ccc(Cl)cc1C(=O)N1CC2CC(NC(=O)c3cccnc3)C1C2 (stereo unspecified)	.	.
Clc1ccc2nc(-c3ccc4c(c3)OCO4)cc(-c3ccccc3)c2c1	.	/
COc1ccc(C2SCC3C(=O)N(c4ccccc4)C(=S)N32)cc1O (stereo unspecified)	.	100.2
Cc1cc(F)c(F)c(C(=O)N2CCN(c3ccc([N+](=O)[O-])cc3F)CC2)c1	.	.
COc1ccccc1CNC(=O)c1c(O)c2cccc3c2n(c1=O)CC3	.	.
COc1cc(OC)c(OC)cc1C=C1Oc2cc(OS(=O)(=O)c3ccccc3)ccc2C1=O	.	.
CCCC1=NN(c2nc3ccccc3s2)C(=O)/C1=C/N(C)C	.	.
N#CC(=Cc1[nH]c2ccccc2c1O)C(N)=NC1CCCCC1	.	92
Cc1ccc(-n2c(SCc3ccccc3)nc3[nH]ncc3c2=O)cc1	.	.
COc1cc(C(CC(=O)N2CCCC2)c2c(OC)cc(OC)c3c(-c4ccccc4)cc(=O)oc23)cc(OC)c1OC (stereo unspecified)	.	52
N#C/C(=C\c1ccc(O)c(O)c1)c1nc(-c2ccc3c(c2)OCO3)cs1	.	98

High-throughput results deposited in PubChem BioAssay by University of Kansas High Throughput Screening Laboratory.
